The labels stand for the following.
B1: VH:VL chains; a variant is named by its letters at X, in order (parent)
chain 1: QVQLVQSGAEVKKPGASVKVSCKASGYTFTDYXMHWVRQAPGQGLEWMGXVNPNXXXTTYNQKFEGRVTMTTDTSTSTAYMELRSLRSDDTAVYYCARXNXLDXWGQGTTVTVSS
chain 2: DIQMTQSPSSLSASVGDRVTITCSVSSSVSSIYLHWYQQKPGKAPKLLIYSTSNLASGVPSRFSGSGSGTDFTLTISSLQPEDFATYYCQVYSGYPLTFGGGTKVEIK

Some of the results follow. How many sequences the whole screen found active is unknown.

The test covers variants of B1. Nature of the test: yeast display scFab, FACS + sequencing. Conditions: with MET. In a few lines: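 Two magnetic rounds on Protein A beads coated with HGFR-Fc, followed by FACS, were used to enrich a yeast surface scFab library mutated in the heavy-chain CDRs. FACS gated the top 50% antigen-positive cells after 3 h labelling at room temperature with 1 nM HGFR-Fc and anti-Myc in PBSB plus 1% milk. Binding to the antigen was scored positive when a sequence occurred in both antigen-positive samples from deep sequencing and negative when it occurred only in the input.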
Regarding DATRGAGD, the antigen binding call was “no binding”. For YRTRGAGD the value was “binds”. On to SKRETAWS, for which the antigen binding call is reported as “binds”. On to DKAKGDGS, for which the antigen binding call is on record as “no binding”. As for SKAGDAWD, the antigen binding call was “no binding”. Regarding FEARDYWD, the antigen binding call is reported as “binds”. For FEETDAGD the value was “no binding”. With SEARSDWD, the antigen binding call is reported as “no binding”. For the variant SKAKGAWD, the antigen binding call is “binds”. For SKAKGAWS, the antigen binding call is “binds”. Consider SETKGDWD, for which the antigen binding call was “no binding”.

Regarding DATGNVWS, the antigen binding call was “no binding”.

Regarding YATTSFSF, the antigen binding call is “no binding”. On to FGTKGAWD, for which the antigen binding call is listed as “no binding”. With SKTKSDVD, the antigen binding call was “no binding”. The same measure for FKAKGAWD: “binds”; for SKRKSSSD: “no binding”; for SKTRGAWD: “binds”.

As for SKAKGSSD, the antigen binding call is reported as “binds”. Turning to SKERGDVD, the antigen binding call is “no binding”. For FGEEDFSS chain 1 W105R, the antigen binding call is listed as “no binding”. In the case of VGGTSDVV, the antigen binding call was “no binding”. On to VEEEGSGV, for which the antigen binding call is given as “no binding”. Regarding VRGKDSLD, the antigen binding call is “binds”. With VEETSSLD, the antigen binding call is “no binding”.

Turning to VRAGDSLD, the antigen binding call is reported as “binds”. The same measure for VRAGSSLD: “binds”; for VRTGDSAY: “binds”; for VRAGDDVD: “no binding”. For VTGEDSLD, the antigen binding call was “no binding”. The same measure for DRTGDDVY: “no binding”. Take VRTKAVAY: the antigen binding call is reported as “no binding”. For VTGTSSLD the value was “no binding”. The same measure for VEAGDSLD: “no binding”. The same measure for VTTKSYLV: “no binding”; for DAARGDGV: “no binding”; for VKTGGSLD: “no binding”.

As to VAGTGSLD, the antigen binding call is reported as “no binding”. The same measure for VRTGDSLD: “binds”; for VRKGGSLD: “binds”.

Turning to VRAGSSWD, the antigen binding call is “binds”. The same measure for VRTGDDGV: “no binding”. For the variant AETKGFAV, the antigen binding call was “no binding”.

For VKGASDVA, the antigen binding call is on record as “no binding”. With YGGRAAGA, the antigen binding call is listed as “no binding”. The same measure for YTGTSSGA: “no binding”; for YRAAGSGA: “binds”; for YEGGTSGA: “no binding”. The same measure for VRAGADVA: “no binding”; for YRGGASGA: “binds”; for YRAGAAVA: “binds”.

For YRGRASGA, the antigen binding call is “binds”. For VEEEGDAV the value was “no binding”; for YRGANSGA, “no binding”; for YRAGASLA, “binds”. For YRARSSGA the value was “binds”. As to YRAGSSGA, the antigen binding call is “binds”.

As for DRAGDAGA, the antigen binding call was “no binding”.

In the case of SREAASLA, the antigen binding call is given as “no binding”. The same measure for YRARSAGA: “binds”; for DRAGDSGA: “no binding”; for DEGGDAGD: “no binding”.

Take VAEKGDAA: the antigen binding call is listed as “no binding”.

In the case of VEKGGDWD, the antigen binding call is reported as “no binding”. With FKGEGDVY, the antigen binding call is “no binding”. The same measure for VKTGGDVA: “no binding”; for YRAGASGA: “binds”. Consider YRKEGAAA, for which the antigen binding call was “binds”. Take YRKEAAAA: the antigen binding call was “binds”. Regarding YRKGSAAA, the antigen binding call was “binds”. For DAKEGAAA the value was “no binding”; for VAEAAVGD, “no binding”. The same measure for AETKGDWV: “no binding”; for VEGTSAVY: “no binding”.

As for VKKEDDVV, the antigen binding call is listed as “no binding”.

With VAGGGAAV, the antigen binding call is listed as “no binding”. For VRAGGDWV the value was “no binding”; for VRAGGAWV, “binds”; for VEGGGFAY, “no binding”. With VRGTGAVY, the antigen binding call is “no binding”. Consider VRGGGAAY, for which the antigen binding call was “binds”. VRGGGAWV: the antigen binding call was “binds”. For VREGAAAV the value was “no binding”.

Regarding VRGAGAWV, the antigen binding call was “no binding”. Take VRGGGAAV: the antigen binding call is “binds”.

In the case of DTTGSAVV, the antigen binding call was “no binding”. Regarding FTGTSDLY, the antigen binding call was “no binding”. For FRGRDYGS the value was “no binding”; for FEATASWS, “no binding”; for FRGRGSWS, “binds”. For FRGRDFGS, the antigen binding call is listed as “no binding”. On to FRGRGSVS, for which the antigen binding call is “binds”. Take FRGRGAWS: the antigen binding call is listed as “binds”. For the variant FRGRDSWS, the antigen binding call is “binds”. As to AGGGNDGA, the antigen binding call was “no binding”. VTGGDDWY: the antigen binding call is recorded as “no binding”. For AARADAVV the value was “no binding”; for FRGRGAAS, “binds”; for FRGRGFLS, “no binding”.

For the variant FRGRGDLS, the antigen binding call is “no binding”. The same measure for FRGRGALS: “binds”; for FRGRGAGS: “binds”; for FRGRGSLS: “binds”. The same measure for SGKKSSGV: “no binding”; for VEGTSAVF: “no binding”; for FRGRASLS: “binds”.

As to YRRRGVGY, the antigen binding call was “binds”.

In the case of YAAKSDGY, the antigen binding call is “no binding”. For the variant YRRRGAGY, the antigen binding call was “binds”.

In the case of YRRRGFGY, the antigen binding call is given as “binds”. Take YRRRGDGY: the antigen binding call was “binds”. For DRERGDGY the value was “no binding”; for FAAAGFVA, “no binding”. On to VKREAVGV, for which the antigen binding call is “no binding”. The same measure for YRRRGFGS: “binds”; for YRRRGSGY: “binds”. Take VREGDYLS: the antigen binding call was “no binding”.

Turning to VRTRGALS, the antigen binding call is on record as “binds”. SRTRGFGS: the antigen binding call is on record as “no binding”. Consider YAREAALS, for which the antigen binding call is recorded as “no binding”. On to YRTRGALS, for which the antigen binding call is on record as “binds”. For DREEGAGS the value was “no binding”; for YRTGAALS, “binds”; for DAEESDGA, “no binding”. For the variant DGTKSYGV, the antigen binding call is reported as “no binding”. For the variant VTGGDDWV, the antigen binding call is on record as “no binding”.

With FAEGAAAV, the antigen binding call was “no binding”. On to FKTGGAAV, for which the antigen binding call was “binds”. For FKTKSDAV the value was “no binding”. For DKTGDAAV the value was “no binding”; for YTTGGAAV, “no binding”.

In the case of FKTESAAV, the antigen binding call was “binds”. The same measure for AKTKSDVA: “no binding”; for DATGGDVY: “no binding”; for VAEKGDWY: “no binding”. Turning to FRTGDSWD, the antigen binding call was “binds”. As to FATTDSVD, the antigen binding call is listed as “no binding”. For FRTGDSVD the value was “binds”. FGKEDSVD: the antigen binding call is “no binding”. The same measure for YARADDVA: “no binding”; for FGAKGSSS: “no binding”; for VEAGDSSS: “no binding”. For the variant YRRKGSSS, the antigen binding call is “binds”. The same measure for YRAGDSSS: “binds”. With VKAGDSSS, the antigen binding call was “binds”. Take YRAKGSSS: the antigen binding call is reported as “binds”. The same measure for VKAGDAWS: “no binding”; for SEGTSAVF: “no binding”. For DTKAASSS the value was “no binding”; for DKERGDLV, “no binding”. As for DTRTAYGF, the antigen binding call was “no binding”. The same measure for YRAEGSSS: “binds”; for YRAKSSSS: “binds”; for VKGRADVF: “no binding”. Take YRGGDDLY: the antigen binding call is reported as “no binding”. Regarding DRGGDDWY, the antigen binding call is on record as “no binding”. As to YAGGDFAY, the antigen binding call is “no binding”. For YRGGDSAY the value was “binds”; for DREEGSSY, “no binding”; for DRGGDDVY, “no binding”.

As to YRGGDSSY, the antigen binding call is given as “binds”. As for YRAGGSSY, the antigen binding call is given as “binds”.

As to ARGKASSY, the antigen binding call is “no binding”.

Regarding DRREGYGA, the antigen binding call is “no binding”.

DTTRDDSD: the antigen binding call is given as “no binding”. Regarding VTTKSDWV, the antigen binding call was “no binding”. On to AGKGGFAY, for which the antigen binding call is recorded as “no binding”.

For VEARNDWA chain 1 M81I, the antigen binding call is on record as “no binding”.

As for VETKGDWD, the antigen binding call is listed as “no binding”. For YRRRGAWD the value was “binds”. The same measure for YRRGGAWD: “binds”. As for YETKGDWD, the antigen binding call is “no binding”.

On to FRRGGAWD, for which the antigen binding call is listed as “binds”. As for AETKGDWD, the antigen binding call is listed as “binds”.

Take DTEGGSAS: the antigen binding call was “no binding”. On to DEGGTAVV, for which the antigen binding call was “no binding”. The same measure for DGARNAAA: “no binding”. Turning to DEGGTAGV, the antigen binding call is given as “no binding”. For DEGGTDLD the value was “no binding”; for DATEDDSA, “no binding”; for YRRRGDWY, “binds”. Take FRRRGDWY: the antigen binding call was “no binding”.

In the case of YTKRGDWD, the antigen binding call is listed as “no binding”. On to YTRGADWY, for which the antigen binding call is “no binding”.

Take YRRRGDWD: the antigen binding call is “binds”.

Take YRGKGSWS: the antigen binding call is “binds”.

With YRGKGAWS, the antigen binding call is on record as “binds”. The same measure for DEEASSWA: “no binding”; for DTGTGDVA: “no binding”. The same measure for VRAGDSVA: “binds”; for VEAGDDGA: “no binding”; for VRRGDSVA: “binds”. The same measure for VEAGDAVA: “no binding”.

With VRARGVVA, the antigen binding call is “no binding”. The same measure for VRAGDAGA: “binds”; for VKRGDDVA: “no binding”. Turning to VRATGSVY, the antigen binding call is “no binding”.

As to VRAGGSVA, the antigen binding call was “binds”. On to VRRGDFWA, for which the antigen binding call was “no binding”. With VRAGDDGA, the antigen binding call was “no binding”. Consider VTAGDDVA, for which the antigen binding call is listed as “no binding”. For VGGRADGF the value was “no binding”; for SKTKSDGA, “no binding”; for DAGGAAGD, “no binding”. For ATTKSAVA the value was “no binding”.

As to VRRASSVA, the antigen binding call is “binds”. For VRAEGSVA, the antigen binding call was “binds”.

Consider FRAEGSVA, for which the antigen binding call is on record as “binds”.

Take VKAGDDVA: the antigen binding call is on record as “no binding”. The same measure for YKAGDSVA: “binds”; for VTRGADAV: “no binding”.

For the origin of these results see the emibetuzumab library of Makowski et al. (2022).
